Screening results from PubChem.
Shown are actives, neighbours in structure and some others; about 1.3% of the full set was active somewhere.
LANA DNA inh – inhibitors of KSHV LANA C-terminal domain DNA binding. 0.078% of 340,000 active. MBP-C-LANA/FAM-LBS DNA binding, fluorescence polarization. inhibition, % at 9 µM. AID 504423;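 active means highest replicate inhibition at or above 60% at 9 µM, even if other replicates fall short; inactive means all replicates below 60% inhibition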
GLD-1 RNA inh – GLD-1-TGE RNA interaction inhibition (C. elegans); inhibition, % at 5.96 µM; 0.44% of 320,000 active; AID 2280; purified GLD-1 + fluorescein TGE RNA, fluorescence polarization;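 active means percent inhibition above a per-plate cutoff, the plate mean of test compounds plus 3 SD, cut at about 30% in these data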
Target sequence (Q17339 whole entry, looked up): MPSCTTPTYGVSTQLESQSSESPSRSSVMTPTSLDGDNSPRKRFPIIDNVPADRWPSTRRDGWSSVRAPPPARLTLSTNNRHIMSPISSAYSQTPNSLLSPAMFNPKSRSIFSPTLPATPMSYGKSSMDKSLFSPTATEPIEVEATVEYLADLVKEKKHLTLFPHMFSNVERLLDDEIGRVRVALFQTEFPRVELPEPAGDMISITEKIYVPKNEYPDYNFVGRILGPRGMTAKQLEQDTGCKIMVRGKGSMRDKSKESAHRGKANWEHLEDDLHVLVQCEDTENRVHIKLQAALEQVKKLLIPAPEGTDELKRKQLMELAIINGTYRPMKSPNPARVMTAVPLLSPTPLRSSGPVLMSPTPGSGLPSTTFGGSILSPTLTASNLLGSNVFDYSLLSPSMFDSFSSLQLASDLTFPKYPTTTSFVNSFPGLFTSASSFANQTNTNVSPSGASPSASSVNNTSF
MCL1-BIM inh – MCL1-BIM-BH3 interaction inhibition (human) | Q07820 | GST-MCL1 / FITC-Bim-BH3 fluorescence polarization | inhibition, % at 10.9 µM | 0.68% of 320,000 active | AID 2057;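 active means inhibition above the mean inhibition of all tested compounds plus 3 SD, set per campaign, cut at about 40% in these data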;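 further: higher means more loss of mP so more displacement of Bim peptide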
Keap1 Nrf2 FP – inhibitors of human Keap1-Nrf2 protein-protein interaction; Keap1 Kelch-Nrf2 peptide fluorescence polarization, 1536-well; inhibition, % at 9.4 µM; Q14145; 0.15% of 340,000 active; AID 504523; in the data active means inhibition above about 12%;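 further: human Keap1 Kelch domain with fluorescein labeled Nrf2 9mer peptide probe; higher means more block of Keap1 binding to Nrf2 peptide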
Bcl-xL primary – inhibitors of human Bcl-xL; GST-Bcl-xL / FITC-Bim BH3 peptide fluorescence polarization; Q07817; AID 2129; inhibition, % at 10.9 µM; 0.7% of 320,000 active;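 active means inhibition above the mean of all tested compounds plus 3 SD, cutoff set per campaign, cut at about 30% in these data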;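 further: inhibitors lower millipolarization by displacing the labeled peptide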
Target sequence (Q07817 whole entry, looked up): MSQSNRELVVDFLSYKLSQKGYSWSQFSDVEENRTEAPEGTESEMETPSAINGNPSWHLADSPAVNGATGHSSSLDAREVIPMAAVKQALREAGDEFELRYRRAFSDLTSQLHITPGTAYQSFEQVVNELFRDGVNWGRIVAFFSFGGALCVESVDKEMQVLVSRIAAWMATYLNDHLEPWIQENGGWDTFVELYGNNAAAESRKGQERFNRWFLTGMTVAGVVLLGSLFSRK
E coli Lon inh – inhibits E. coli Lon protease. 0.42% of 360,000 active. purified E. coli Lon protease, fluorescence polarization. P0A9M0. inhibition, % at 7.94 µM; in the data active means inhibition above about 13%, passing the limit was not always enough
Bcl-xL conf – counter-screen for MCL1 inhibitors: confirmation of human Bcl-xL inhibitors; shares compounds with MCL1-BIM inh; GST-Bcl-xL / FITC-Bim BH3 peptide FP binding; inhibition, % at 10.9 µM; 54% of 1,700 active;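 active means inhibition above a cutoff equal to the mean inhibition of all tested compounds plus 3 SD, cut at about 30% in these data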
MCL1 inh confirm – MCL1-BIM-BH3 interaction inhibition, confirmation; shares compounds with MCL1-BIM inh; GST-MCL1 / FITC-Bim-BH3 fluorescence polarization; inhibition, % at 10.9 µM; 61% of 1,700 active;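 active means inhibition above the average of all tested compounds plus 3 SD, cut at about 40% in these data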
GLD1 RNA confirm – GLD-1 TGE RNA interaction inhibition, confirmation; shares compounds with GLD-1 RNA inh; GLD-1/FL-TGE RNA fluorescence polarization, biochemical; inhibition, % at 5.96 µM; 10% of 550 active; AID 2459;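 active means average inhibition across triplicates above the hit cutoff set in the primary screen, cut at about 32% in these data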
Keap1 Kelch bind – binders of human Keap1 Kelch domain; Keap1 Kelch thermal shift, delta Tm; hits give high values; AID 651823; max delta Tm, degrees C; shares compounds with Keap1 Nrf2 FP; 8% of 400 active; in the data active means max delta Tm above about 0.48 degrees C
Dye-only ctr – dye artifact in Keap1 thermal shift counter-screen; AID 651858; delta Tm, degrees C (test concentration not listed); Sypro Orange dye-only thermal melt, no protein, delta Tm; top dose 26 µM; shares compounds with Keap1 Nrf2 FP; 140 tested, under 10 active;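 active means at highest dose tested, delta Tm positive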
eLon confirm – confirmation of E. coli Lon protease inhibitors; shares compounds with E coli Lon inh; purified E. coli Lon, fluorescence polarization; inhibition, % at 7.94 µM; 31% of 1,400 active; AID 602230; in the data active means inhibition above about 16%
Of the large screens only hits and unclear results are named; the others gave an inactive call (follow-up assays come after a bar, where shown).

O=C1c2ccccc2C(=O)c2c1cccc2N(CCO)CCO	GLD-1 RNA inh 46, MCL1-BIM inh 65, Bcl-xL primary 72, E coli Lon inh 27 | Bcl-xL conf 58 | MCL1 inh confirm 77 | GLD1 RNA confirm 50 | eLon confirm 20
CCCCC1OC23CCCCC2C(C#N)(C(=N)O3)C1(C#N)C#N (stereo unspecified)	GLD-1 RNA inh 54, MCL1-BIM inh 78, Keap1 Nrf2 FP 20, Bcl-xL primary 78, E coli Lon inh 25 | Bcl-xL conf inactive | MCL1 inh confirm inactive | GLD1 RNA confirm inactive | Keap1 Kelch bind inactive | eLon confirm inactive
N#CC1(C#N)C(c2ccccc2)OC23CCCCC2C1(C#N)C(=N)O3 (stereo unspecified)	GLD-1 RNA inh 102, MCL1-BIM inh 178, Keap1 Nrf2 FP 21, Bcl-xL primary 132, E coli Lon inh 30 | Bcl-xL conf inactive | MCL1 inh confirm inactive | eLon confirm 41
Cc1ccc(S(=O)(=O)N(c2nc(N(C)C)nc(N(C)C)n2)n2cnnc2)cc1	none
Cc1ccc(-c2nc(C=Nc3ccccc3)c(O)o2)cc1	none
CC1=C/C(=N\NC(=S)NCc2ccccc2)CC1	none
Nc1ccc2nc(-c3ccccc3)cnc2c1	GLD-1 RNA inh 81, MCL1-BIM inh 119, Bcl-xL primary 99, E coli Lon inh 34 | Bcl-xL conf 121 | MCL1 inh confirm 142 | eLon confirm 107
O=C1C2C3C=CC(C4CC34)C2C(=O)N1/N=C/c1ccc(-c2ccc(F)cc2[N+](=O)[O-])o1 (stereo unspecified)	GLD-1 RNA inh 55, MCL1-BIM inh 84, Bcl-xL primary 74, E coli Lon inh 19 | Bcl-xL conf inactive | MCL1 inh confirm inactive | GLD1 RNA confirm inactive | eLon confirm 71
O=[n+]1c2c(n([O-])c3cc(F)c(N4CCCC4)cc31)CCCC2	GLD-1 RNA inh 145, MCL1-BIM inh active, Bcl-xL primary 181, E coli Lon inh 114 | Bcl-xL conf 173 | MCL1 inh confirm active | eLon confirm 111
COC(=O)C(Cc1ccccc1)NC(=O)C(CC(C)C)NC(=O)OC(C)(C)C (stereo unspecified)	none
CCCCCCc1c(O)c2ccccc2[nH]c1=O	none
CNc1cccc2c1C(=O)c1ccccc1C2=O	GLD-1 RNA inh 46, MCL1-BIM inh 92, Bcl-xL primary 82, E coli Lon inh 50 | Bcl-xL conf 84 | MCL1 inh confirm 95 | GLD1 RNA confirm inactive | eLon confirm 41
COc1ccccc1N(CC(=O)NC1CCCCC1)C(=O)c1csnn1	none
CCn1cc(C(=O)NCCC(C)C)c(=O)c2cc(F)c(N3CCN(C(=O)c4ccco4)CC3)cc21	none
O=[n+]1c2c(n([O-])c3cc(F)c(N4CCCC4)cc31)CCC2	GLD-1 RNA inh 161, MCL1-BIM inh active, Bcl-xL primary 191, E coli Lon inh 151 | Bcl-xL conf 186 | MCL1 inh confirm active | eLon confirm 190
O=C1C=C(NNC(=O)c2ccncc2)CC(c2ccccc2)C1 (stereo unspecified)	GLD-1 RNA inh 126, MCL1-BIM inh 72, Bcl-xL primary 75, E coli Lon inh 68 | Bcl-xL conf inactive | MCL1 inh confirm inactive | eLon confirm inactive
COc1cccc(-c2nc(-c3ccccn3)no2)c1OC	none
Cc1oc2c(O)c(O)ccc2c(=O)c1-c1ccc(Cl)cc1	MCL1-BIM inh 43, E coli Lon inh 16 | Bcl-xL conf 58 | MCL1 inh confirm 81 | eLon confirm inactive
CCCCC1OC23CCCCC2C(C#N)(C#N)C1(C#N)C(=N)O3 (stereo unspecified)	GLD-1 RNA inh 83, MCL1-BIM inh 127, Keap1 Nrf2 FP 24, Bcl-xL primary 103, E coli Lon inh 26 | Bcl-xL conf inactive | MCL1 inh confirm inactive | Keap1 Kelch bind inactive | Dye-only ctr inactive | eLon confirm inactive
C=CCN1C=C2C(=O)C(C)(OC(=O)c3ccc(OC)cc3)C(=O)C(c3ccco3)=C2C=C1CCCC (stereo unspecified)	GLD-1 RNA inh 54, MCL1-BIM inh 71, Bcl-xL primary 67, E coli Lon inh 41 | Bcl-xL conf 41 | MCL1 inh confirm 62 | eLon confirm inactive
COc1ccc(C(=O)c2ccsc2N)cc1	GLD-1 RNA inh 66, MCL1-BIM inh 108, Keap1 Nrf2 FP 14, Bcl-xL primary 105, E coli Lon inh 90 | Bcl-xL conf inactive | MCL1 inh confirm inactive | Keap1 Kelch bind inactive | eLon confirm inactive
CCOc1ccc(C2C=C(c3ccc(C)cc3)Nc3nnnn32)cc1 (stereo unspecified)	GLD-1 RNA inh 33, MCL1-BIM inh 50, Bcl-xL primary 59, E coli Lon inh 24 | Bcl-xL conf 39 | MCL1 inh confirm 57 | eLon confirm inactive
Cc1cccc(NC(=O)CSc2nnc(-c3ccco3)c(-c3ccco3)n2)c1C	MCL1-BIM inh 41, E coli Lon inh 89 | Bcl-xL conf 98 | MCL1 inh confirm 141 | eLon confirm inactive
CCN(C(=O)c1coc(=O)c(Br)c1)c1ccc2c(c1)OCO2	MCL1-BIM inh 62, Bcl-xL primary 58, E coli Lon inh 21 | Bcl-xL conf 110 | MCL1 inh confirm 122 | eLon confirm inactive
Cc1cc2nc3s/c(=C/c4ccc(-c5ccccc5C(=O)O)o4)c(=O)n3c2cc1C	none
COCCNC(=O)C1Nc2ccc(OC(F)(F)F)cc2C2C=CCC12 (stereo unspecified)	none
O=C(N/N=C/c1sc(=O)[nH]c1-[n+]1ccc2ccccc2c1)c1ccccc1[O-]	GLD-1 RNA inh 165, MCL1-BIM inh 178, Bcl-xL primary 156, E coli Lon inh 134 | Bcl-xL conf 31 | MCL1 inh confirm inactive | eLon confirm 48
